Test [1] in a line: kinase inhibitors against Plasmodium liver-stage infection, cell-based, known kinase inhibitor set, luminescence, hepatoma host viability (AID 624392).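 Further: infected cells incubated roughly two days before readout.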 Particulars: Plasmodium liver stage in hepatoma cells, luciferase luminescence, concentration not given here; liver cell % of control: measured here: host liver cell viability; parasite % of control: stronger effect = lower value.
A short description of test [2]: modulators of glucocorticoid suppression of NF-kB, cell-based, luciferase, IL-1B stimulus, dexamethasone (AID 624486).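 On percent of negative control (+Dex): 100% = mean signal of vehicle control wells on the plate.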 Particulars: NF-kB luciferase reporter, IL-1B + dexamethasone, luminescence; percent of negative control (+Dex): actives lie on both sides, concentration not given here; z-score: measured here: IL-1B alone, no Dex.
Test [3] concerns the target Cellular tumor antigen p53 (Homo sapiens) (UniProt P04637). The test is described as follows: kinase inhibitors altering GFP-p53 stability in HPV16-positive cells, imaging, known kinase inhibitor set, EGFP/DsRed ratio (AID 1053116).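 Further: cells exposed to compounds for 24 h at 37 °C before reading.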 Particulars: stronger effect = higher value; EGFP object count: measured here: GFP-p53 positive objects count.
Test [4] in a line: IRF3 reporter activation in THP-1 macrophages, cell-based, PMA-stimulated THP-1, luminescence (AID 1053176). Particulars: PMA-differentiated THP-1, IRF3 reporter luminescence; stronger effect = higher value.

Active and inactive are the calls of the source. How the calls were made is not given here.

Sequence of Cellular tumor antigen p53 (Homo sapiens) (P04637 whole entry, looked up): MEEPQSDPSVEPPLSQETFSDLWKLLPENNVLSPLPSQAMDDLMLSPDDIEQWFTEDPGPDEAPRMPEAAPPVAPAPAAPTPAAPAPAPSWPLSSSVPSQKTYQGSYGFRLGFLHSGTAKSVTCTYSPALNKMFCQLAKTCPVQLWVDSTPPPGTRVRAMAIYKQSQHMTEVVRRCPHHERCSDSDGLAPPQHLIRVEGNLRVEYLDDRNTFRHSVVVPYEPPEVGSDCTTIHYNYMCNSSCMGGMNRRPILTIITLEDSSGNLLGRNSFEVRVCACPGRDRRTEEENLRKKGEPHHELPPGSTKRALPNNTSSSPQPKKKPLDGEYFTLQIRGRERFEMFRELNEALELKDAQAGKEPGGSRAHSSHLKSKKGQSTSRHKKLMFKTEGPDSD

Turning to `Cn1cc(C2=C(c3cn(CCCCO)c4ccccc34)C(=O)NC2=O)c2ccccc21`, in test [1], the liver cell % of control came out at 84% and the parasite % of control was 14.3% (inactive). Moreover, in test [2], the percent of negative control (+Dex) is 108% (inactive) and the z-score was -1.57. In addition, in test [3], the EGFP object count is 32.5 and the EGFP/DsRed ratio is 0.668 (inactive). Besides, the fraction signal in test [4] was -0.005 (inactive).
On to `Cn1cc(C2=C(c3c4n(c5ccccc35)CC(CN)C4)C(=O)NC2=O)c2ccccc21` (configuration not stated), for which, in test [1], the liver cell % of control is 97.6% and the parasite % of control is 48.9% (inactive). In test [2], the percent of negative control (+Dex) is 100% (inactive) and the z-score is -0.23. In test [3], the EGFP object count was found to be 6.5 and the EGFP/DsRed ratio is 0.00726 (inactive). Besides, the fraction signal in test [4] is -0.005 (inactive).
In the case of `Cn1cc(C2=C(c3cccc(Br)c3)C(=O)NC2=O)c2ccccc21`, in test [1], the liver cell % of control worked out at 153% and the parasite % of control was 39.5% (inactive). Also, in test [2], the percent of negative control (+Dex) is 110% (inactive) and the z-score is -0.515. In test [3], the EGFP object count stood at 3.5 and the EGFP/DsRed ratio was 0.13 (inactive). In test [4], the fraction signal was 0.0055 (inactive).
Consider `Cn1cc(C2=C(c3cn(CCCCCO)c4ccccc34)C(=O)NC2=O)c2ccccc21`, for which, in test [1], the liver cell % of control came to 97.8% and the parasite % of control is 31.3% (inactive). Besides, in test [2], the percent of negative control (+Dex) is 101% (inactive) and the z-score was -1.23. Further, in test [3], the EGFP object count stood at 18.5 and the EGFP/DsRed ratio was 0.347 (inactive). The fraction signal in test [4] was -0.0115 (inactive).
Turning to `Cc1nc2sc3c(N)ncnc3c2c(C)c1C`, in test [1], the liver cell % of control is 140% and the parasite % of control was 42% (inactive). Moreover, in test [2], the percent of negative control (+Dex) is 77.5% (inactive) and the z-score was -1.64. In test [3], the EGFP object count stood at 5 and the EGFP/DsRed ratio was 0.308 (inactive). Further, the fraction signal in test [4] was -0.003 (inactive).
`COCC(N=C1NC(=O)C(=Cc2ccc3ncccc3c2)S1)c1ccccc1` (configuration not stated): in test [1], the liver cell % of control worked out at 98.8% and the parasite % of control was 49.5% (inactive). In test [2], the percent of negative control (+Dex) was 98% (inactive) and the z-score worked out at 0.145. In addition, in test [3], the EGFP object count was 6.5 and the EGFP/DsRed ratio is 0.249 (inactive). In addition, the fraction signal in test [4] is -0.005 (inactive).
`Cn1cc(C2=C(c3cn(CCCCCN)c4ccccc34)C(=O)NC2=O)c2ccccc21`: in test [1], the liver cell % of control was 105% and the parasite % of control was 35.6% (inactive). Also, in test [2], the percent of negative control (+Dex) is 99.5% (inactive) and the z-score is 0.77. For the same compound, in test [3], the EGFP object count worked out at 13.5 and the EGFP/DsRed ratio was 0.639 (inactive). Moreover, the fraction signal in test [4] was 0.0035 (inactive).
`Cn1cc(C2=C(c3cn(C)c4ccccc34)C(=O)NC2=O)c2ccccc21`: in test [1], the liver cell % of control was 115% and the parasite % of control is 66.6% (inactive). In test [2], the percent of negative control (+Dex) was 110% (inactive) and the z-score is -0.485. Besides, in test [3], the EGFP object count worked out at 25.5 and the EGFP/DsRed ratio was 0.17 (inactive). The fraction signal in test [4] is -0.001 (inactive).
Consider `O=c1c(Oc2ccc(F)cc2F)cc2cnc(NC3CCOCC3)nc2n1CCCO`, for which, in test [1], the liver cell % of control was 122% and the parasite % of control is 71.8% (inactive). In test [2], the percent of negative control (+Dex) is 92% (inactive) and the z-score is -0.815. Moreover, in test [3], the EGFP object count is 2.5 and the EGFP/DsRed ratio is 0.0231 (inactive). Also, in test [4], the fraction signal was 0.0075 (inactive).
As for `COc1ccc(CCN=C2NC(=O)C(=Cc3ccc4ncccc4c3)S2)cc1`, in test [1], the liver cell % of control amounted to 99.3% and the parasite % of control is 48.7% (inactive). Also, in test [2], the percent of negative control (+Dex) is 100% (inactive) and the z-score is 0.55. For the same compound, in test [3], the EGFP object count is 3 and the EGFP/DsRed ratio is 0.381 (inactive). Also, in test [4], the fraction signal was 0.001 (inactive).
Turning to `Cn1c(=O)c(Oc2ccc(F)cc2F)cc2cnc(NC(C)(C)CO)nc21`, in test [1], the liver cell % of control worked out at 114% and the parasite % of control was 73.2% (inactive). In test [2], the percent of negative control (+Dex) was 106% (inactive) and the z-score came to 1.07. For the same compound, in test [3], the EGFP object count was 3 and the EGFP/DsRed ratio was 0.148 (inactive). For the same compound, the fraction signal in test [4] is 0.023 (inactive).
`CCCCCNC(=O)C1CCCN2C(=O)CCC(NC(=O)C(Cc3ccc(OP(=O)(O)O)cc3)NC(C)=O)C(=O)N12` (configuration not stated): in test [1], the liver cell % of control was determined as 106% and the parasite % of control is 50.1% (inactive). Further, in test [2], the percent of negative control (+Dex) is 99% (inactive) and the z-score was found to be 0.695. For the same compound, in test [3], the EGFP object count amounted to 3.5 and the EGFP/DsRed ratio was 0.227 (inactive). Also, in test [4], the fraction signal is -0.007 (inactive).
For `COc1ccccc1CCN=C1NC(=O)C(=Cc2ccc3ncccc3c2)S1`, in test [1], the liver cell % of control was 109% and the parasite % of control is 68.7% (inactive). In addition, in test [2], the percent of negative control (+Dex) was 90.5% (inactive) and the z-score is -0.58. Further, in test [3], the EGFP object count came to 5 and the EGFP/DsRed ratio was 0.0846 (inactive). Moreover, the fraction signal in test [4] was 0.39 (active).
With `O=C1NC(=NCCc2ccccc2Cl)SC1=Cc1ccc2ncccc2c1`, in test [1], the liver cell % of control worked out at 121% and the parasite % of control is 44.8% (inactive). In test [2], the percent of negative control (+Dex) is 90% (inactive) and the z-score was determined as 0. Also, in test [3], the EGFP object count is 4.5 and the EGFP/DsRed ratio was 0.105 (inactive). Moreover, the fraction signal in test [4] was -0.003 (inactive).
On to `Cn1cc(C2=C(c3cn(C)c4cc(Cl)ccc34)C(=O)NC2=O)c2ccccc21`, for which, in test [1], the liver cell % of control was 82.6% and the parasite % of control was 48.4% (inactive). In test [2], the percent of negative control (+Dex) was 126% (active) and the z-score is -0.405. Besides, in test [3], the EGFP object count is 31 and the EGFP/DsRed ratio is 0.0945 (inactive). Further, the fraction signal in test [4] is -0.009 (inactive).
With `Fc1ccc(-c2c(-c3ccncc3)n(CCN3CCOCC3)c3cccnc23)cc1`, in test [1], the liver cell % of control turned out to be 113% and the parasite % of control was 63.8% (inactive). In addition, in test [2], the percent of negative control (+Dex) was 91.5% (inactive) and the z-score was 0.395. In addition, in test [3], the EGFP object count was 1.5 and the EGFP/DsRed ratio was 0.18 (inactive). For the same compound, the fraction signal in test [4] was -0.0075 (inactive).
Consider `Cn1c(=O)c(Oc2ccc(F)cc2F)cc2cnc(NC3CCC(O)CC3)nc21` (configuration not stated), for which, in test [1], the liver cell % of control is 112% and the parasite % of control was 60.3% (inactive). In test [2], the percent of negative control (+Dex) is 85% (inactive) and the z-score is -0.62. Also, in test [3], the EGFP object count was 5 and the EGFP/DsRed ratio is 0.154 (inactive). Moreover, the fraction signal in test [4] was -0.0095 (inactive).
Regarding `O=C1NC(=NCc2c(Cl)cccc2Cl)SC1=Cc1ccc2ncccc2c1`, in test [1], the liver cell % of control was found to be 106% and the parasite % of control was 51.5% (inactive). In test [2], the percent of negative control (+Dex) is 101% (inactive) and the z-score came out at 0.16. Besides, in test [3], the EGFP object count was 2.5 and the EGFP/DsRed ratio is 0.0754 (inactive). Also, in test [4], the fraction signal was -0.009 (inactive).
With `CS(=O)(=O)N1CCC(Nc2ncc(C(=O)c3c(F)cccc3F)c(N)n2)CC1`, in test [1], the liver cell % of control was found to be 89.5% and the parasite % of control is 70.6% (inactive). Further, in test [2], the percent of negative control (+Dex) is 88.5% (inactive) and the z-score was -0.28. In addition, in test [3], the EGFP object count came to 2 and the EGFP/DsRed ratio was 0.123 (inactive). Further, the fraction signal in test [4] is -0.005 (inactive).
On to `O=[N+]([O-])c1ccc2c(c1)C(c1ccccc1Cl)=Nc1c(n[nH]c1-c1cccnc1)N2`, for which, in test [1], the liver cell % of control turned out to be 237% and the parasite % of control was 4.98% (inactive). In test [2], the percent of negative control (+Dex) was 102% (inactive) and the z-score was -0.45. Besides, in test [3], the EGFP object count is 8 and the EGFP/DsRed ratio is 0.194 (inactive). The fraction signal in test [4] is 0.01 (inactive).
Consider `O=C1NC(=NCc2ccccc2)SC1=Cc1ccc2ncccc2c1`, for which, in test [1], the liver cell % of control was found to be 99.5% and the parasite % of control was 34.9% (inactive). Besides, in test [2], the percent of negative control (+Dex) was 92.5% (inactive) and the z-score was -0.26. In test [3], the EGFP object count came out at 7 and the EGFP/DsRed ratio was 0.173 (inactive). Moreover, in test [4], the fraction signal was -0.003 (inactive).
